Rows were chosen to be rich in hits. Some 3% of all compounds tested hit in one or more screens of this group.
SUMO Mot1 rescue = yeast Mot1-301 growth rescue at high temperature, primary screen, SUMOylation pathway inhibitor project, S. cerevisiae, ATP luminescence, 38.5C; S. cerevisiae Mot1-301 growth rescue; percent above DMSO median, 100 means doubled; 1% of 320,000 active; AID 2716, 2010; growth rescue, % at 18.8 µM;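 active = every valid replicate shows activation above 250% relative to neutral control wells; inactive = the rest, any valid replicate at or below 250%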;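 note: OY570 slx delta 5 strain wells were the positive control but not used for scaling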
CHT allo act = CHT positive allosteric modulators, primary screen, cell-based, membrane potential dye, choline EC20 | High affinity choline transporter 1 (Homo sapiens), Q9GZV3 | CHT-expressing cells; stronger effect = higher value; LV-AA mutant CHT in HEK293 cells | B-score at 10 µM | 0.49% of 310,000 active | AID 488977, 2010;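 active = initial fluorescence not abnormally high and integrated response B-score, plate-corrected, over 3 SD above library mean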
Target sequence (Q9GZV3 whole entry, looked up): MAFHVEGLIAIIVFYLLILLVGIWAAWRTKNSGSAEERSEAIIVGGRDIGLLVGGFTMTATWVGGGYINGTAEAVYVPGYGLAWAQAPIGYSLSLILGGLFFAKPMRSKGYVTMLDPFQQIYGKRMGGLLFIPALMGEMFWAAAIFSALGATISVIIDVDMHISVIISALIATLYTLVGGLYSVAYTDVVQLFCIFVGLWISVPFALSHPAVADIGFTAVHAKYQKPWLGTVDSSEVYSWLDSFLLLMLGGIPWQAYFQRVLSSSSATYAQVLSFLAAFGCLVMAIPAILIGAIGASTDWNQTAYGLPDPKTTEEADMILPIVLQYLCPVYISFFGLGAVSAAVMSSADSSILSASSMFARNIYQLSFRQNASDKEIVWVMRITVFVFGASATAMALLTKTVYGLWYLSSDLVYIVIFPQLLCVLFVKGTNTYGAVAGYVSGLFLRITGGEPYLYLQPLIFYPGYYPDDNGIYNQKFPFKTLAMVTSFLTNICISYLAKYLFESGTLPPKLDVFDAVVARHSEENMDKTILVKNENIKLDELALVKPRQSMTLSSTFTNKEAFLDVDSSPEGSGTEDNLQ
Bfl-1 A1 inh = caspase 3/7 activation in MEF A1-2A-BIM cells, primary screen, A1 inhibitor project, cell-based, luminescence, HTS | 0.066% of 330,000 active | Caspase-Glo 3/7 luminescence, 3 h; percent of clofoctol response, vehicle zero | AID 2462, 2010 | caspase activation, % (concentration not given with the values);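 active = over half of replicate activation scores above 10%, or exactly half above 10 with the replicate mean above 10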
CHT block = inhibitors of human choline transporter CHT | AID 488975, 2010 | High affinity choline transporter 1 (Homo sapiens), Q9GZV3 | CHT-expressing cells, membrane potential dye, choline response; stronger effect = lower value | B-score at 10 µM | 0.86% of 310,000 active;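 active = B-score over 3 SD under the library average, and starting fluorescence ratio not unusually high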;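 note: choline stimulus applied at its EC90 after an EC20 pre-addition; B-score computed on integrated fluorescence ratio after choline addition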
NALP3 yeast inh = NALP3 inflammasome inhibitors in reconstituted yeast, primary screen, luminescence, uHTS | inhibition, % at 10 µM | 0.39% of 330,000 active | Yeast reconstituted NLRP3/ASC/caspase-1, beta-gal luminescence, 24 h | AID 2825, 2010;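 active = inhibition of 50% or more; inactive = inhibition below 50%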;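 note: plate controls were induced DMSO wells for no effect and uninduced yeast grown without galactose for full effect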
NALP1 inh = NALP1 inflammasome inhibitors in reconstituted yeast, colorimetric, S. cerevisiae, triplicate retest. inhibition, % at 10 µM. AID 2071, 2009. 0.61% of 280,000 active. S. cerevisiae NALP1/ASC/caspase-1 growth, X-gal OD620, 72 h; in the data active = inhibition mostly above about 24%, no sharp cut-off; inactive = mostly below about 32%
Mot1 SUMO dose = growth restoration of Mot1-301 yeast on galactose, dose response, SUMO pathway inhibitor project, whole organism, S. cerevisiae, ATP luminescence, cherry-picked samples | shares compounds with SUMO Mot1 rescue | S. cerevisiae Mot1-301 galactose growth, 24 h; -100 = growth of slx-deleted rescue strain | growth activity, percent, % at 42 µM | 2,300 tested, under 10 active | AID 493004, 2010;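 active = Signal drops as the depositor expects, and the fitted half-maximal dose is no more than ten times the top valid tested dose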;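 note: more negative values mean stronger growth rescue toward the control strain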
The depositor's hits bear a star; i = inactive; nt = no result shown; + = active, no number; ! = not active in a repeat; [ ] = remark or other dose.

SMILES	SUMO Mot1 rescue	CHT allo act	Bfl-1 A1 inh	CHT block	NALP3 yeast inh	NALP1 inh	Mot1 SUMO dose
COc1cc(C(=O)NCCOc2cc(C)cc(C)c2)cc(OC)c1OC	631*	i	0	i	17	15	0
CCCOC(=O)C1=C(C)NC2=C(C(=O)CCC2)C1c1cccs1 (centres undefined)	451*	i	0	i	12	3	0
O=C(O)CCc1ccc(-c2ccccc2)n1NC(=O)c1cccs1	670*	i	0	i	-1	4	1
O=C(CCn1cccn1)Nc1ccc2c(c1)OCCO2	-4	i	0	i	5	-6	nt
O=C(NNC(=O)c1csc(N2CCOCC2)n1)c1ccc(Cl)nc1	452*	i	1	i	17	nt	0
Cc1ccc(S(=O)(=O)N2CCN(C(=O)CSc3nc(N)cc(=O)[nH]3)CC2)c(C)c1	482*	i	0	i	-2	7	0
C[C@H](NC(=O)c1ccc(Cl)c(S(=O)(=O)N2CCOCC2)c1)c1nc2ccccc2[nH]1	11	nt	0	nt	7	nt	nt
CSc1ccccc1-c1nc(-c2ccncc2)no1	718*	i	-4	i	-2	21	0
CCC(=O)Nc1ccc(S(=O)(=O)NCc2ccco2)cc1	659*	i	-1	i	4	-1	1
COc1ccc(OC)c(S(=O)(=O)Nc2cccc3ccc(O)cc23)c1	1	i	1	i	2	nt	nt
CC1CCCN(C2(O)C(=O)Nc3ccc([N+](=O)[O-])cc32)C1 (centres undefined)	20	i	0	i	7	11	nt
COc1ccc(C)cc1NC(=O)c1sc2ncn(CC(=O)N3CCCCC3)c(=O)c2c1C	9	i	0	i	-1	14	nt
CCOC(=O)CSc1nc2cc3c(cc2cc1C)OCO3	i	i	0	i	-4	-10	nt
CN1C(=O)c2ccc(NC(=S)NC(=O)C(C)(C)C)cc2C1=O	439*	i	0	i	19	18	0
CN(C)S(=O)(=O)c1cccc(CSCc2cccc(S(=O)(=O)N(C)C)c2)c1	0	i	0	i	-54	12	nt
COc1ccc(-c2noc(CSc3nc(-c4ccccc4)cc(=O)[nH]3)n2)cc1OC	493*	i	1	i	-3	10	0
Cc1ccc(-c2nnc(N3CCN(C(=O)Cn4c(=O)n(C)c5ccccc54)CC3)c3ccccc23)cc1	3	i	1	i	-1	11	nt
CCCCc1cn(C[C@H]2CC[C@@H]([C@@H]3CC[C@H](Cn4cc(CCCC)nn4)O3)O2)nn1	5	i	0	i	1	10	nt
O=S(=O)(Nc1ccc(N2CCOCC2)cc1)c1cccs1	579*	i	0	i	6	23	1
O=C(Cn1cnc([N+](=O)[O-])n1)NCc1ccccc1	-16	i	0	i	20	15	nt
COc1ccccc1C(c1nnnn1Cc1ccccc1)N1CCN(C2CCCC2)CC1 (centres undefined)	-13	i	2	i	6	9	nt
Cc1ccccc1P(=O)(CO)c1ccccc1C	414*	i	0	i	1	-12	1
Cc1ccc(C(=O)/C=C/c2ccc(-c3ccccc3[N+](=O)[O-])o2)cc1	491*	i	1	i	23	36	-1
COc1cc(CN2CCc3ccccc3C2)cc([N+](=O)[O-])c1O	4	i	1	i	-23	10	nt
CCN(CC)C1CCN(C(=O)c2cc(COc3ccc(-n4cncn4)cc3)on2)C1 (centres undefined)	512*	i	-1	i	23	23	0

Screens: PubChem BioAssay, several laboratories
